Screening data (PubChem)
Hits are enriched below; roughly 11% of the tested compounds scored in any of these assays.
FBPA coupling cs: coupling enzyme interference in Giardia aldolase counter-screen; coupling enzyme system counterscreen, AmpLite Red fluorescence; activity change, negative = inhibition, % at 58.2 µM, hits read low; actives 0.67% (n = 290,000); in the data active = activity change below about -30%
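Coupling enzymes only (glyceraldehyde-3-phosphate) + compound, at 57.5 uM final, 10 min RT; add substrate/coupling/AmpLite Red mix, 20 min RT; fluorescence ex 525/em 598 nm. Actives flag coupling-system interference.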
Sfp PPTase inh: blocks B. subtilis Sfp PPTase activity | Q9F4F7 | Biochemical Sfp PPTase activity, qHTS | Potency, µM, without a hit: largest response in the series, negative = inhibition, hits mostly inhibitors | actives 3.5% (n = 310,000) | AID 1490;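 also: the enzyme is Sfp with the accession as filed and its product quenches rhodamine fluorescence; potency is read from the fitted curve at half-maximal effect; 0% = enzyme reaction without inhibitor and -100% = no enzyme wells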
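With Hepes-Na pH 7.6 buffer containing 10 mM MgCl2, Sfp (15 nM) modified BHQ-2-YbbR (12.5 uM) using rhodamine-CoA (5 uM). Two reads 30 minutes apart at 525/598 nm yielded each well's rate.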
Tau fluor counter: counter-screen for tau fibril formation inhibitors; Potency, µM (titrated, usually from 57.7 µM), inactives show at the highest dose activity change, negative = decrease; actives 0.93% (n = 280,000); tau K18 P301L Alexa594 fluorescence, heparin fibrillization; also: potency is read from the fitted curve at half-maximal effect; nearly all actives have a fitted effect of over 55% in size
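Human K18 P301L tau (15 uM unlabeled plus 0.24 uM Alexa 594-labeled, final) in 100 mM sodium acetate pH 7 was mixed with compound and 20 uM heparin and incubated 6 hr at 37 C.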
Tau fibril FP: tau fibrillization inhibition (FP). actives 0.39% (n = 280,000). Potency, µM (series often up to 57.7 µM), for the others: top-dose activity, negative = inhibition, usual class: inhibitors. K18 P301L tau heparin fibrillization, Alexa594 FP, 6 h. AID 1468. P10636; also: potency is read from the fitted curve at half-maximal effect; nearly all actives have a fitted effect of over 55% in size
Target sequence (P10636 561-689 P618L limits assumed): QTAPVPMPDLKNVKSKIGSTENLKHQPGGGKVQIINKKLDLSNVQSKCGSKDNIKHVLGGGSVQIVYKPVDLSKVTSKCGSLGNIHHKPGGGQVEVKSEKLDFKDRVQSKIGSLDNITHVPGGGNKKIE
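Human tau K18 […] P301L fragment, 15 uM unlabeled plus 0.24 uM Alexa 594-labeled tau (final), with compound and 20 uM heparin in 100 mM sodium acetate pH 7; 6 hr at 37 C, then Alexa 594 FP read.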
Tau ThT inhib: inhibitors of human tau fibril formation, thioflavin T binding; Potency, µM (series often up to 57.4 µM), without a hit: top-dose activity, negative = inhibition, most hits filed as inhibitors; recombinant tau K18 P301L, heparin-induced fibrillization, ThT fluorescence; actives 2.1% (n = 270,000); also: potency is read from the fitted curve at half-maximal effect; nearly all actives have a fitted effect of over 55% in size
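Using a mix of unlabeled (15 uM) and Alexa 594-labeled (0.24 uM) tau K18 P301L, heparin-triggered fibrillization over 6 hr at 37 C was scored by ThT fluorescence.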
G9a inh: G9a (human) methyltransferase inhibition | actives 8.8% (n = 350,000) | Potency, µM (top dose mostly 102 µM), inactives show at the top dose activity, negative = inhibition, most hits filed as inhibitors | G9a H3K9 monomethylation, AlphaScreen, 2 h | AID 504332 | Q96KQ7; also: potency is read from the fitted curve at half-maximal effect; nearly all actives have a fitted effect of over 75% in size
Target sequence (Q96KQ7 913-1193 limits assumed): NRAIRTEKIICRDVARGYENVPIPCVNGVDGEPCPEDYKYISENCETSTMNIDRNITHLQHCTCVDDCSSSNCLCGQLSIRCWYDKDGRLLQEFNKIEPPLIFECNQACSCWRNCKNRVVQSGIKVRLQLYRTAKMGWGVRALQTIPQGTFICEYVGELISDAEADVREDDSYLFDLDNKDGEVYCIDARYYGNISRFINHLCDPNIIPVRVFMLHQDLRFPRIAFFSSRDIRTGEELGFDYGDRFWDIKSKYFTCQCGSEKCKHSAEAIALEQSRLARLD
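AlphaScreen detection with an anti-monomethyl H3K9 antibody quantified product after a 2 h room-temperature reaction containing 500 nM biotinylated H3K9 peptide, 20 µM SAM and 20 nM enzyme, which had been preincubated 15 min with compound.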
The depositor's hits bear a star; ? = inconclusive; · = not tested or not shown; [ ] = dose if it differs, or a comment. Unless noted, calls follow the shape of the dose curve; as a rule, active = well fitted curve in the direction sought with a large enough effect; inconclusive = small, poorly fitted or top-dose-only effect, or another doubt; inactive = no such curve, though single readings can be large; an effect the other way counts as inactive or inconclusive. Unless noted, % is scaled to controls: 0 for no effect and ±100 for the full control effect.

SMILES	FBPA coupling cs	Sfp PPTase inh	Tau fluor counter	Tau fibril FP	Tau ThT inhib	G9a inh
CCCCCNC(=O)C(C#N)c1nc2ccccc2nc1N1CCCC1 (centres undefined)	0.4	-0.2%	-8.2%	-5.7%	-10.4%	?
CCc1ccc(NC(=O)Cn2c(=O)n(CCCCC(=O)NCc3ccc4c(c3)OCO4)c(=O)c3ccccc32)cc1	·	·	-22.5%	?	-1.0%	14.5%[59 µM]
O=C1c2ccc3c4c(ccc(c24)C(=O)N1CCCCO)C(=O)N(CCCCO)C3=O	-39.5*	15.4%	-18.5%	-0.7%	-13.3%	-7.5%[59 µM]
O=C(Nc1ccc2c(c1)C(=O)NC2=O)c1ccccc1	-1.4	8.0%	·	·	·	21.4%
O=C(O)/C=C\c1ccc(O)c(O)c1	-1.9	35.5µM*	·	·	·	2.51µM*
Cc1cccc(-c2nc(Nc3ccc(N4CCOCC4)cc3)c3ccccc3n2)c1	-3.9	2.1%	11.2µM*[quencher]	?	?	7.08µM*
O=C1C=C(O)c2c(O)cccc2C1=O	1.8	?	-9.5%	-3.7%	?	82.1%[59 µM]
CCN(C(=O)Cc1cccs1)c1nnc(-c2cccnc2)s1	-6.8	-11.1%	-5.6%	?	-8.1%	2.82µM*
CN(C)c1ccc(NC(=O)CCCCCn2nnc3ccccc3c2=O)cc1	0.6	7.3%	·	·	·	50.1µM*
Cc1ccc(NC(=O)CCC(=O)NNC(=O)/C=C/C(=O)O)c(C)c1	1.3	-8.9%	-13.8%	-6.4%	?	10µM*
COc1ccccc1N1CCN(S(=O)(=O)c2cn(C)nc2C)CC1	·	10.3%	·	·	·	14.0%
CCc1ccc(C2c3c(-c4ccccc4O)n[nH]c3C(=O)N2Cc2ccncc2)cc1 (centres undefined)	·	·	-26.2%	-5.1%	-3.2%	5.9%[59 µM]
COc1ccc(N2CCN(CCCNC(=O)C(=O)c3c(C)n(C)c4ccccc34)CC2)cc1	·	7.4%	·	·	·	39.8µM*
Cc1ccccc1-n1nc2c(c1NC(=O)c1ccco1)CS(=O)(=O)C2	0.0	1.1%	·	·	·	5.9%
O=C(COC(=O)c1ccccc1Br)NC1CCCC1	0.1	0.6%	·	·	·	39.8µM*
COc1ccc(CCNC(=O)c2nc(SCc3ccc(C)cc3)ncc2Cl)cc1OC	·	·	-11.0%	1.9%	-11.4%	7.3%[59 µM]
COC(=O)C(C(=O)OC)[C@@H](NC(=O)OCc1ccccc1)c1ccccc1	0.9	20.8%	-2.3%	2.3%	-4.5%	·
CC(=O)Nc1sc(N/N=C\c2ccccc2F)nc1-c1cccs1	0.4	-30.0%	?	-2.0%	8.91µM*	10µM*
Cc1ccccc1C(=O)Nc1nnc(SCc2cc(=O)c3c(C)ccc(C)c3[nH]2)s1	·	·	-0.1%	-9.1%	?	7.7%[59 µM]
COc1ccc(C2CC(=O)Oc3c(C(CCN4CCCCC4)c4ccc(N(C)C)cc4)c(OC)cc(OC)c32)cc1 (centres undefined)	1.9	-10.3%	-16.3%	3.8%	?	-105.3%[59 µM]
Cn1c(-n2cccc2)c(-c2c(-c3ccc(F)cc3)[nH]c3c2c(=O)[nH]c(=O)n3C)c(=O)[nH]c1=O	·	·	-4.2%	-8.5%	1.3%	-30.7%[59 µM]
Cc1ccc(/C=C/S(=O)(=O)NCC(=O)OCC(=O)Nc2ccc(C(N)=O)cc2)cc1	·	·	·	·	·	44.7µM*
OC(CN1CCNCC1)Cn1ccc2ccccc21 (centres undefined)	0.0	2.9%	·	·	·	4.3%
CC(C)(C)C1CCc2c(sc(NC(=O)c3cccc(Cl)c3)c2C(N)=O)C1 (centres undefined)	·	·	-16.6%	-6.8%	-3.3%	-33.7%[59 µM]
CCN1CCN(C(=O)c2ccc3c(c2)N(Cc2ccc(C)cc2)CCS3)CC1	2.2	6.3%	·	·	·	79.4µM*
SMILES	FBPA coupling cs	Sfp PPTase inh	Tau fluor counter	Tau fibril FP	Tau ThT inhib	G9a inh
CCc1ccc(CN2CCC(n3nccc3NC(=O)Cc3ccccc3)CC2)o1	·	6.1%	·	·	·	4.5%
COc1cc2nc(NC(=O)c3ccc(F)cc3Cl)sc(=O)c2cc1OC	-2.3	-18.8%	·	·	·	35.5µM*
O=C(COc1ccccc1[N+](=O)[O-])N1CCCc2ccccc21	-16.5	-4.1%	·	·	·	70.8µM*
N#Cc1ccccc1NC(=O)CSc1ncn[nH]1	·	·	3.9%	-0.9%	0.7%	-0.7%[59 µM]
CC(=O)NC(C(=O)c1ccccc1)C(=O)c1ccccc1	-9.8	9.5%	·	·	·	50.1µM*
Cc1cccc(N2CC(C(=O)Nc3nnc(SCC(=O)NCC4CCCO4)s3)CC2=O)c1 (centres undefined)	·	?	·	·	·	11.2µM*
COc1cc(OC)c(C2C(C(=O)O)c3ccccc3C(=O)N2C)cc1OC (centres undefined)	-39.9*	-14.0%	4.8%	-1.7%	8.6%	?
CCN(CC(=O)Nc1ccc(NC(C)=O)cc1)C(=O)c1cccc(S(=O)(=O)N2CCc3ccccc3C2)c1	·	·	·	·	·	3.16µM*
C/C=C(/C)C(=O)Nc1cccc(C2=NOC3(C2)C[C@@H](C(N)=O)N(C(=O)CCCCC)C3)c1 (some centres undefined)	-0.8	7.0%	-1.3%	-0.5%	2.1%	2.6%[59 µM]
Cc1nc2ccccc2nc1N/N=C/c1ccc(O)cc1	-1.0	-12.1%	?	11.7%	14.1µM*	·
O=C(Cc1ccccc1)Nc1ccc(S(=O)(=O)N2CCCC2)cc1	2.0	-3.5%	·	·	·	-37.8%
CC(=O)N1CCN(c2ccc(NC(=O)c3ccc(F)cc3)cc2)CC1	-1.4	10.1%	·	·	·	·
Cc1ccc(S(=O)(=O)Cc2ccc(C(=O)N3CCc4ccccc4C3)o2)cc1	-1.7	-2.0%	-8.9%	9.4%	-11.8%	50.1µM*
N#Cc1nc(-c2ccccc2Cl)oc1N1CCOCC1	3.0	-16.2%	-6.7%	-9.6%	2.5%	-42.9%[59 µM]
CCCCCCCCc1nnc(NC(=O)c2ccco2)s1	7.3	1.7%	-10.0%	5.2%	-10.2%	-3.0%
C/C=C/C=C\C(=O)Nc1cccc(C2=NOC3(C2)C[C@@H](C(N)=O)N(C(=O)/C(C)=C/C)C3)c1 (some centres undefined)	-2.2	25.1µM*	0.8%	4.1%	-14.7%	-5.9%[12.7 µM]
CC(=O)Nc1ccc(Nc2nc(-c3ccccc3)nc3ccccc23)cc1	0.9	2.2%	14.1µM*[quencher]	-3.1%	?	?
O=[N+]([O-])c1ccccc1N/N=C/c1ccccc1	-0.9	2.1%	·	·	·	-21.4%
FC(F)(F)c1cnc(-c2cnc(-c3ccccn3)nc2)c(Cl)c1	-1.8	6.6%	2.2%	2.3%	-6.5%	50.1µM*
[O-]/C(=C(\C(=S)Nc1cccc2ccccc12)[n+]1ccccc1)c1cccs1	-16.5	?	-22.4%	-4.1%	?	35.5µM*
O=P(O)(O)CP(=O)(O)O	3.5	-5.2%	-11.9%	9.6%	-10.9%	7.08µM*
CCOC(=O)C1CCN(C(=O)c2nn(-c3ccc(OC)c(Cl)c3)c(=O)c3c2c2ccccc2n3C)CC1	·	·	-16.0%	-12.0%	-6.3%	0.9%[59 µM]
Cc1ccc(Cc2c(C)nc3nc(SCC(=O)NCCCN4CCCCCC4)nn3c2C)cc1	0.5	-6.0%	·	·	·	35.5µM*
